Test results reported in ChEMBL document CHEMBL3988442, “University of Dundee, Small-Polar-MMV Screening Library” (2021).
About 440 (0.52%) of roughly 85,000 compounds showed an effect of 50% or more. The sample as a whole holds a higher share of strong results than the screen did.

Assay: In vitro enzyme assay to detect hydrolysis of chlorophenol red-beta-D-[…] directly proportional to the number of Toxoplasma stably expressing beta-galactosidase
Type: functional, organism-based, Toxoplasma gondii
Set-up: scale not given: in the data most compounds retested in dose-response had high values

| SMILES | Percent Effect (50 µM) | Percent Effect (10 µM) |
| --- | --- | --- |
| CCCC(=O)NCCCNC(=O)c1ccc(C)nc1 | -3.506% |  |
| Cc1cc(C(=O)N(C)Cc2ccncc2C)[nH]n1 | -2.921% |  |
| CN(C)c1ncc2c(n1)CN(C1CC(C)(C)NC(C)(C)C1)C2=O |  | -0.4714% |
| COCC(=O)N1CCn2c(COc3cccnc3)cnc2C1C.O=C(O)C(F)(F)F (configuration not stated) |  | 84.28% |
| N#Cc1ccnc(SCC(=O)Nc2ccncc2)c1 | 98.13% |  |
| COc1cc(CN)ccc1OCC(N)=O | 19.26% |  |
| Cc1nc2c(c(NCCc3nc4c(s3)CCCC4)n1)CCNCC2 |  | -0.699% |
| O=C(NCc1n[nH]c(=O)[nH]1)C1COc2ccccc21 (configuration not stated) | -1.703% |  |
| CCc1nc(NCCCOC)c2c(n1)c(C)nn2C |  | 6.336% |
| Cn1cc(S(N)(=O)=O)c(C(F)(F)F)n1 | 17.97% |  |
| Cc1ccc(NC(=O)CN(C)C2CC[S+]([O-])CC2)cc1 (configuration not stated) | -6.954% |  |
| CCNCCCC1CCNCC1 | 16.42% |  |
| Cc1cc(C)c(C#N)c(N2CCC(Cc3ccccc3)CC2)n1 |  | -2.69% |
| Cc1ccc(Cl)cc1NC(=O)CN1CCNC(=O)C1 | 47.59% |  |
| CN(C)CCNCCC(c1ccccc1)C1CCOC(C)(C)C1.O=C(O)C(=O)O (configuration not stated) |  | -5.061% |
| N#Cc1cccc(CN)c1F | 2.806% |  |
| COc1ccc(S(=O)(=O)Nc2cnc(N(C)C)nc2)cc1 |  | -8.947% |
| COCCCOC1CN(C(=O)c2cc(F)ccc2C)C1 | 0.2477% |  |
| CNC1CCN(c2cc(OC)cc(OC)c2)C1 (configuration not stated) | -16.53% |  |

| SMILES | Percent Effect (50 µM) | Percent Effect (10 µM) |
| --- | --- | --- |
| CCC(C)Oc1ccc(CNCCNC(C)=O)cc1Cl (configuration not stated) |  | 19.61% |
| C1CC(c2noc(C3CC3)n2)CN(CCOCC2CC2)C1 (configuration not stated) |  | 10.99% |
| CC(C)(CC1CCCNC1)C(N)=O (configuration not stated) | 7.36% |  |
| CCCc1nc2c(c(C)c(C)n2Cc2ccccn2)c(N)c1CC |  | 74.72% |
| CC(C)(C)OC(=O)N1CCC(n2cc(N)cn2)CC1 | -15.49% |  |
| O=S(=O)(c1ccc2c(c1)OCCO2)N1CCCNCC1 | 3.594% |  |
| COc1ccc(C)cc1CNC(=O)C1=NN(c2ccccc2)C(=O)CN1 |  | 14.43% |
| CC(C)(C)c1ccc(-n2ncc3c2CCCC3N)cc1 (configuration not stated) |  | 50.93% |
| CCCn1ncc(-c2ccnc(NC3CC(C)(C)NC(C)(C)C3)n2)c1C |  | 50.73% |
| Cc1nc(N2CCN(C(=O)c3ccncc3)CC2)c2c(n1)c(C)nn2C |  | 77.24% |
| CNc1ncc2c(n1)CN(CCc1ccc(C)cc1)C2=O |  | -16.2% |
| CCCc1cc(=O)[nH]c(-n2nc(-c3cccs3)cc2N)n1 |  | 36.6% |
| NC(=O)CN1CC(c2nc(C3CC3)no2)C1.O=C(O)C(=O)O |  | -8.991% |
| COCCOCCCNC(=O)c1cn2cc(C)nc2s1 | 5.507% |  |
| CCCS(=O)(=O)N1CCC(NC(=O)c2cc3ccccc3s2)CC1 |  | 4.884% |
| CCCn1c(NCCc2ccccc2)nc2c(C)nn(C)c2c1=O |  | 74.28% |
| CCCN1CCC(C(N)=O)CC1 | -22.14% |  |
| CC(=O)Nc1ncc(S(=O)(=O)Nc2ccc(F)cc2F)s1 |  | -1.674% |
